We go through 93 compounds from PubChem BioAssay AID1022 (Emory University Molecular Libraries Screening Center, 2008).

Structures are written as SMILES. Screen size: about 220,000 compounds; about 3,300 (1.5%) were called active. The sample as a whole holds a higher share of actives than the screen did. A number with no mark means an inactive call.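 Rule for the calls: active = compounds that cut the protein-peptide binding signal by more than 50% relative to plate controls in a single-dose test; inactive = the rest.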

In the assay the target is Induced myeloid leukemia cell differentiation protein Mcl-1 (Homo sapiens) (UniProt Q07820). Nature of the assay: Mcl-1/Noxa binding inhibitors, primary screen, biochemical, TR-FRET, 1536-well (AID 1022).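 Note: His-tagged Mcl-1 with rhodamine Noxa BH3 peptide and terbium anti-His antibody; 0% = Mcl-1 plus Noxa peptide wells and 100% = peptide-only wells.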 Conditions: TR-FRET Mcl-1/Noxa peptide binding, 2 h; at 21.7 µM; active compounds read high. A general note: In TR-FRET formats the signal depends on donor and acceptor labels being close together.
Induced myeloid leukemia cell differentiation protein Mcl-1 (Homo sapiens), sequence (Q07820 whole entry, looked up): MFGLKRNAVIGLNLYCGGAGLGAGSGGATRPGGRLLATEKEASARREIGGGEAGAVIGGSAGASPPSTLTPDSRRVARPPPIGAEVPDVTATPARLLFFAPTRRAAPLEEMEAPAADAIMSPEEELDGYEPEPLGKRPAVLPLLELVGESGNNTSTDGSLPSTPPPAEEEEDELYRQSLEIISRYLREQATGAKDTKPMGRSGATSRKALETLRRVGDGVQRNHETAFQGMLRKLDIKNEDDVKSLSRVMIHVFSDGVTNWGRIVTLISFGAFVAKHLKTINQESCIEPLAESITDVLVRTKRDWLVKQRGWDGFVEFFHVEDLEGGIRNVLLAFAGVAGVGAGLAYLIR
Consider `Cc1ccc(-c2ccc(/C=C(\C#N)C(N)=S)o2)c([N+](=O)[O-])c1`, for which the inhibition – broadly, the drop in the measured response relative to a control, in per cent – is 58.2% (active).
Under `C/C(=N\NC(=O)CC(C)C)c1c(C(F)(F)F)[nH]n(-c2nc3ccccc3s2)c1=O` stands -81.1%; under `O=C(NCc1cccnc1)Nc1cccc(NC(=O)NCc2cccnc2)c1F`, -1.36%; under `Cc1cc2c(cc1C)N(Cc1ccccc1)C1=NCCCN12`, -4.28%.
For `O=C(NCC(c1cccs1)N1CCOCC1)c1cc(-c2ccccn2)nc2ccccc12` (stereo not drawn) the value was -1.37%; for `Oc1ccccc1N1CCN(C(=S)NCc2ccccc2)CC1`, 16.6%.
For `CCOC(=O)N1CCN(C(c2cccnc2)c2ccc3cccnc3c2O)CC1` (stereo not drawn) the value was 61.5% (active); for `COc1ccc(C(=O)CSc2nnc(COc3ccccc3)n2Cc2ccco2)cc1`, 17.5%; for `CC1CCN(Cc2nc(-c3ccc(Cl)cc3)no2)CC1`, 11%.
For `CC(C)Cc1nc(Cl)c(C#N)c2c1CCC2`, the inhibition was 1.09%.
For `COc1ccc(Cn2c(O)c(/C=C3/C=CC=N3)c(=O)[nH]c2=O)cc1` the value was 25%.
Regarding `O=S(=O)(c1ccc(F)cc1)N1CC=C(c2ccccc2)CC1`, the inhibition was -8.68%.
Under `Nc1ccc(-c2nnc(-c3ccc(-c4ccccc4)cc3)o2)cc1` stands 65.7% (active); under `COc1ccc(NC(=O)Nc2ccc3nc(C)c(C)nc3c2)cc1`, 32.9%; under `Cc1ccc2cc(/C=N/Nc3ccc(C(=O)O)cc3)c(Cl)nc2c1`, 32.8%.
Under `O=C(CCc1ccccc1)Nc1cccc(-c2nnc(-c3ccco3)o2)c1` stands 14.2%; under `C=C(C)COc1ccc(-c2nc(N)ncc2-c2ccccc2OC)c(O)c1`, 19.2%.
Under `Cc1ccc(-c2cc(C(=O)Nc3nn[nH]n3)c3ccccc3n2)c(C)c1` stands 10.4%; under `O=C(CCn1nnc2ccccc2c1=O)N[C@@H](Cc1c[nH]c2ccccc12)C(=O)O`, 18.9%.
On to `Cc1ccc(NC(=O)COC(=O)CCc2nc3ccccc3n2-c2ccccc2)c(C)c1`, for which the inhibition was 4.37%.
For `O=C(Nc1ccc(N2CCOCC2)nc1)c1c(F)cccc1F` the value was 25.6%; for `O=C1Oc2ccccc2C(=O)/C1=C/c1ccccc1O`, 81.4% (active).
Under `Cc1nnc(SCC(=O)N/N=C/c2cn(-c3ccccc3)nc2-c2ccc(F)cc2)n1-c1ccccc1` stands -13.4%; under `CCN1CCN(C(c2cccnc2)c2cc(Cl)c3cccnc3c2O)CC1` (stereo not drawn), 34%.
On to `O=C(O)COCC(=O)NCc1csc2ccc(Cl)cc12`, for which the inhibition was 11.9%.
For `CCOC(=O)CN(C)S(=O)(=O)c1ccc(-c2cc(C(=O)OC)sc2C(F)(F)F)cc1`, the inhibition was 11.3%.
Regarding `COc1ccc2nc(Nc3nc4cc5c(cc4s3)OCCO5)sc2c1`, the inhibition was -76.2%.
Under `COC(=O)N(NC(=O)C(O)(C(C)C)C(C)C)c1ccccc1` stands -6.13%; under `Nc1ccc(N=Nc2ccccc2Cl)c(N)n1`, 10.8%; under `COc1ccc(/C=N/n2nnnc2N)cc1OC`, -6.77%.
Regarding `O=C1/C(=C/c2ccc3c(c2)OCO3)CCC/C1=C\c1ccc2c(c1)OCO2`, the inhibition is -7.31%.
Under `CCC(CC)C(=O)Nc1ccc(S(=O)(=O)Nc2nccs2)cc1` stands -30.3%; under `O=c1[nH]c2ccccc2n2c(-c3ccccc3)nnc12`, 101% (active).
For `O=c1oc(-c2ccccc2NS(=O)(=O)c2ccc(Cl)cc2)nc2ccccc12` the value was -43.7%; for `Cc1ccccc1Cn1c2ccccc2c2cnn(CC(=O)NCc3ccco3)c(=O)c21`, 6.08%; for `CCCCN1C(=O)/C(=C/C=C2/C=Cc3ccccc3N2CC)SC1=S`, 25.9%.
For `Cc1cc(C(=O)NNC(=O)c2cccc(S(=O)(=O)N3CCOCC3)c2)c2ccccc2n1` the value was 63.2% (active); for `CC[C@H]1CN2CCc3cc(OC)c(OC)cc3[C@@H]2C[C@@H]1C[C@H]1NCCc2cc(OC)c(OC)cc21`, 22.4%; for `CC(=O)Nc1cccc([N+](=O)[O-])c1`, -1.66%.
Take `CC(NC(=O)C(=O)Nc1nccs1)c1ccccc1` (stereo not drawn): the inhibition was -15.7%.
For `S=C(NCCc1ccccc1)N1CCCCC1` the value was 21.5%; for `COc1ccc(N2C(=O)C3C(C2=O)C(C(=O)c2ccccc2)N2CCCC32)cc1` (stereo not drawn), 2.44%; for `CCCc1nc2oc3c(=O)[nH]cnc3c2c2c1COC(C)(C)C2`, -3.33%.
For `CN(C(=O)COC(=O)c1cc(-c2ccco2)nc2ccccc12)C1CCS(=O)(=O)C1` (stereo not drawn) the value was 107% (active); for `COc1ccc(Nc2cc(Cl)ccc2C(=O)O)cn1`, 11%; for `Cc1oc(C(N)=O)cc1COc1ccc(C(N)=O)cc1`, 7.05%.
For `O=C(CSc1nc2ccccc2s1)Nc1ccc(C(=O)O)cc1` the value was 2.75%; for `CC(=O)Nc1cccc(/C(C)=N/NC(=O)c2ccccc2Cl)c1`, 12.1%.
Consider `NNC(=O)c1oc2nc(-c3ccccc3)cc(-c3ccco3)c2c1N`, for which the inhibition is 72.9% (active).
Under `Oc1ccc(/C=N/N(Cc2ccccc2)c2ccccc2)cc1` stands 27%; under `Cc1ccc(Cc2cnc(NC(=O)/C(C#N)=C/c3ccc(-c4cccc([N+](=O)[O-])c4)o3)s2)cc1`, 24.9%.
For `FC(F)(F)c1cccc(Nc2ncnc3ccccc23)c1` the value was -37.6%; for `CC1=CC2=NC(=O)/C(=C/c3coc4ccccc4c3=O)C(=N)N2O1`, 1.38%; for `Cc1c(NC(=O)/C=C/C(=O)O)cccc1[N+](=O)[O-]`, -3.3%.
For `O=C(Nc1ccccc1C(F)(F)F)N1CCCC1c1cccnc1` (stereo not drawn), the inhibition was -4.25%.
Under `O=C(CC(c1ccccc1)c1cc(Cl)ccc1O)NCCN1CCOCC1` (stereo not drawn) stands -4.69%; under `O=C(CNC(=O)COc1ccccc1)NCCc1ccccn1`, 23.7%; under `O=C(/C=C/c1ccc(Cl)c([N+](=O)[O-])c1)c1cccnc1`, 52.5% (active).
With `CCNC(=O)CCc1nc(-c2ccc(C)cc2)no1`, the inhibition was -1.4%.
Under `C=C(C)C(=O)Nc1cccc(C2=NOC3(C2)C[C@H](C(N)=O)N(C(=O)C(c2ccccc2)c2ccccc2)C3)c1` (stereo partly drawn) stands 79.5% (active).
Under `CC(=O)Nc1ccc(CC#N)cc1` stands -4.22%.
For the compound `C/C=C/C(=O)Nc1ccc(N2CCN(c3ccc(C(F)(F)F)cn3)CC2)nc1`, the inhibition is 4.65%.
Under `Cc1cccc2c1-c1sc(C(=O)NCCCN3CCc4ccccc4C3)cc1CO2` stands 11%; under `COc1ccc(CN2CCOC2=O)cc1OC`, 6.85%.
In the case of `Cc1cc(NC(=O)Nc2ccc(Cl)cc2)n(-c2ccccc2)n1`, the inhibition was -3.74%.
Under `Cc1noc(C)c1S(=O)(=O)Nc1cc(C(F)(F)F)ccc1N1CCOCC1` stands -6.09%; under `N/C(=N\OC(=O)CCn1cccc(C(F)(F)F)c1=O)c1ccc(OC(F)(F)F)cc1`, -5.59%; under `CN(C)c1ccc(Nc2c3c4c(cccc4n(C)c2=O)C(=O)c2ccccc2-3)cc1`, 104% (active).
Turning to `Cn1c2c(c(=O)n(C)c1=O)C(c1cccc(F)c1)C(C#N)=C(N)O2` (stereo not drawn), the inhibition was -5.47%.
Under `CSc1ccc(NC(=O)/C=C/C(=O)O)cc1` stands 14.6%; under `Oc1ccc2ccccc2c1N=Nc1nccs1`, -81.5%; under `COc1ccc(OC)c(N=Cc2c(O)[nH]c3ccccc23)c1`, 20.4%.
Under `COC(=O)c1sc2[nH]c(=S)n(N)c(=O)c2c1C` stands 52.1% (active).
In the case of `Cc1cc(=O)[nH]c2nnnn12`, the inhibition is 0.51%.
Under `COc1ccc(-c2csc(Nc3ccc(O)cc3)n2)cc1` stands 69.4% (active); under `COC(=O)c1scc(C)c1NC(=O)CSc1ccc(Cl)cc1`, 2.67%; under `c1ccc(CSc2nnc(-c3ccco3)c(-c3ccco3)n2)cc1`, 108% (active).
Under `COc1cc(/C=N/Nc2nc3ccccc3s2)ccc1O` stands 27.8%.
Under `NC(N)=N/N=C/c1ccc(Cl)c([N+](=O)[O-])c1` stands 8.52%.
In the case of `Cc1ccnc(-n2sc3ccccc3c2=O)n1`, the inhibition was 69% (active).
For `COc1cc(C(CCN2CCN(c3ccccc3)CC2)c2c(OC)cc(OC)c3ccc(=O)oc23)cc(OC)c1OC` (stereo not drawn) the value was 12.8%.
Under `Nc1ccc(-c2sc(N)nc2-c2ccccc2)cc1` stands 26.2%; under `CC(=O)NC(=S)Nc1ccc(NC(=O)c2cccnc2)cc1`, 1.75%.
Under `O=C(Cn1nnc(-c2ccccc2)n1)N/N=C/c1ccc(-c2ccc(Cl)cc2)o1` stands 54.1% (active).
As for `Cc1nc(C(=O)N2CCCC(C(=O)c3ccc(Cl)cc3)C2)cs1` (stereo not drawn), the inhibition was -4.61%.
Under `COC(=O)CC1=NN(c2nc(C)cc(C)n2)C(=O)C1` stands 68% (active).
For `O=C(N/N=C/c1ccccn1)c1cccnc1` the value was -27.9%; for `Cc1ccc(CSc2nnc(-c3cnccn3)n2C)cc1`, 2.82%; for `Cc1c(C)c(C)c2[nH]c(=S)[nH]c2c1C`, 2.53%.
For `COC(=O)c1ccc(S(=O)(=O)NCc2ccccc2)n1C` the value was 8.72%; for `O=[N+]([O-])c1cc(Br)c(O)c(/C=N/Nc2nc3ccccc3s2)c1`, 79.4% (active).
In the case of `O=C(CN1CCN(c2ccc(O)cc2)CC1)Nc1cc(S(=O)(=O)N2CCOCC2)ccc1Cl`, the inhibition is 49.8%.
For `O=C(O)c1ccc(NC(=O)c2cn(-c3ccccc3)nc2-c2ccc(Cl)cc2)cc1` the value was 17.5%.
